Assay results published in PubChem BioAssay (NCI).
Several values for one entry are separate records, joined by “and”; a condition that tells them apart may be missing. Identical values can stand only once. The panel holds about 83,000 compounds, 20% with a hit somewhere; the sample as a whole holds those more often.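 How to read the values: 0–100, growth inhibition (40 = 60% inhibited); 0, no net growth; -100 to 0, cell death (-40 = 40% of starting cells died; -100 = all dead).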 Activity calls are given as the source filed them. How the source made its calls: active means growth percent below 10; inactive means the rest. Starred links: 1 amine or outer side, 2 acyl side, 3 side chain; linkers in the order of their positions; H or OH if unused. Positions of bridges follow the written chain, without caps; N, C: chain ends. Non-standard residues stand in square brackets, D forms with d. Residues, ends and D or L forms follow the SMILES beside them. Chains are numbered I, II in the order given. Actinocin(9to1) = Cc1c2oc3c(C)ccc(C(=O)[*:1])c3nc-2c(C(=O)[*:2])c(N)c1=O; aThr = C[C@H](O)[C@H](N)C(=O)O; NMeV = CN[C@H](C(=O)O)C(C)C; Sar = CNCC(=O)O

Tests used:
Test in all cases: NCI-60 one-dose screen, 48 h (100 = growth as untreated, 0 = no growth, -100 = all killed)
SW-620 colon = test system: SW-620 colon
MCF7 breast = test system: MCF7 breast
HCT-116 colon = test system: HCT-116 colon
HCC-2998 colon = test system: HCC-2998 colon
KM12 colon = test system: KM12 colon

Measured: growth

Cc1cnc(/C=N\NC(N)=S)c2cccc(N)c12
inactive: SW-620 colon; 10 µM 35% | HCT-116 colon; 10 µM 17.4% | KM12 colon; 10 µM 27.9%
active: MCF7 breast; 10 µM 9.29% | HCC-2998 colon; 10 µM -39.3%

S=c1[nH]nc(Cc2ccccc2)c(=S)[nH]1
inactive: SW-620 colon; 10 µM 109% | MCF7 breast; 10 µM 96.5% | HCT-116 colon; 10 µM 100% | HCC-2998 colon; 10 µM 103% | KM12 colon; 10 µM 93.2%

CCCCCCCCCCCCCCCCCN
inactive: SW-620 colon; 10 µM 97.1% | MCF7 breast; 10 µM 100% | HCT-116 colon; 10 µM 102% | HCC-2998 colon; 10 µM 126% | KM12 colon; 10 µM 110%

CN1CCN(c2ccc3nc(-c4ccc5nc(-c6ccc(O)cc6)[nH]c5c4)[nH]c3c2)CC1
inactive: SW-620 colon; 10 µM 87.1% | MCF7 breast; 10 µM 34.5% | HCT-116 colon; 10 µM 48.3% | KM12 colon; 10 µM 106%

O=C(/C(=C/c1ccccc1)CBr)c1ccccc1
inactive: SW-620 colon; 10 µM 17.3% | MCF7 breast; 10 µM 42.9% | HCT-116 colon; 10 µM 35.8% | HCC-2998 colon; 10 µM 108% | KM12 colon; 10 µM 88.5%

COc1ccc2c(C)cc(N/N=C/c3sccc3C)nc2c1
active: MCF7 breast; 100 µM -73.1% and -100%

Cc1c2oc3c(C)ccc(C(=O)N[C@@H]4C(=O)N[C@H](C(C)C)C(=O)N5CCC[C@H]5C(=O)N(C)CC(=O)N(C)[C@@H](C(C)C)C(=O)O[C@H]4C)c3nc-2c(C(=O)N[C@@H]2C(=O)N[C@H](C(C)C)C(=O)N3CCC[C@H]3C(=O)N(C)CC(=O)N(C)[C@@H](C(C)C)C(=O)O[C@H]2C)c(N)c1=O (I: [aThr][dV]P[Sar][NMeV] / II: [aThr][dV]P[Sar][NMeV]; ester I:1-I:C, II:1-II:C; linker I:N-II:N via Actinocin(9to1))
active: SW-620 colon; 10 µM -27.9% | MCF7 breast; 10 µM -15.3% | HCT-116 colon; 10 µM -29.5% | KM12 colon; 10 µM 0.211%
inactive: SW-620 colon; 0.0025 µM 32.8% | MCF7 breast; 0.0025 µM 12.2% | HCT-116 colon; 0.0025 µM 16% | HCC-2998 colon; 0.0025 µM 15.2% | KM12 colon; 0.0025 µM 47.3%

O=c1[nH]cc(F)c(=O)[nH]1
inactive: SW-620 colon; 10 µM 60.1% and 77.8% | SW-620 colon; 25 µM 50.1% | SW-620 colon; 50 µM 43.4% | MCF7 breast; 10 µM 29.6% and 18.3% | MCF7 breast; 25 µM 11.5% | MCF7 breast; 50 µM 18.2% | HCT-116 colon; 10 µM 33.9% and 46.9% | HCT-116 colon; 25 µM 17.8% | HCT-116 colon; 50 µM 28.3% | HCC-2998 colon; 10 µM 18.9% | HCC-2998 colon; 50 µM 35.7% | KM12 colon; 10 µM 47% and 42.4% | KM12 colon; 25 µM 40.7% | KM12 colon; 50 µM 32%
active: HCC-2998 colon; 25 µM -17.8%

Cc1ccc2nc(N/N=C/c3ccc(C)s3)cc(C)c2c1
active: MCF7 breast; 100 µM -94% and -100%

CN(C)CCC(=O)c1c[nH]c2ccccc12
inactive: SW-620 colon; 10 µM 111% | MCF7 breast; 10 µM 93.2% | HCT-116 colon; 10 µM 103% | HCC-2998 colon; 10 µM 115% | KM12 colon; 10 µM 102%

N#C/C(=C1C=C/C(=N\O)C(Cl)=C\1)c1ccccc1
active: HCT-116 colon; 10 µM 5.69%
inactive: SW-620 colon; 10 µM 17.8% | MCF7 breast; 10 µM 14.8% | HCC-2998 colon; 10 µM 89.7% | KM12 colon; 10 µM 13.5%

Nc1ccc2cc(Br)c3ccccc3c2c1
inactive: MCF7 breast; 10 µM 35.1% | HCT-116 colon; 10 µM 71.1% | HCC-2998 colon; 10 µM 47.7% | KM12 colon; 10 µM 32.6%

Cc1cc(NCCCN(C)C)c2ccc3c(ccc4c(NCCCN(C)C)cc(C)nc43)c2n1
active: SW-620 colon; 10 µM -99.3% | MCF7 breast; 10 µM -89% | HCT-116 colon; 10 µM -15.4% | HCC-2998 colon; 10 µM -66.1% | KM12 colon; 10 µM -97.6%

COc1cc(C(C)(C)C)cc(OC)c1C(O)(c1c(OC)cc(C(C)(C)C)cc1OC)c1c(OC)cc(C(C)(C)C)cc1OC
active: SW-620 colon; 10 µM -79.8% | MCF7 breast; 10 µM -88.6% | HCT-116 colon; 10 µM -100% | HCC-2998 colon; 10 µM -91.9% | KM12 colon; 10 µM -80.8%

CSc1ccc2c(c1)C(N1CCN(C)CC1)Cc1ccccc1S2 (centres undefined)
active: HCC-2998 colon; 10 µM -39.2%
inactive: SW-620 colon; 10 µM 54.4% | MCF7 breast; 10 µM 20.9% | HCT-116 colon; 10 µM 29.3% | KM12 colon; 10 µM 21.4%

BrC/C=C/C[P+](c1ccccc1)(c1ccccc1)c1ccccc1
inactive: SW-620 colon; 10 µM 32.3% | MCF7 breast; 10 µM 20.3% | HCT-116 colon; 10 µM 14.8% | HCC-2998 colon; 10 µM 71.9% | KM12 colon; 10 µM 16.1%
